Measurements published in the supplement of paper PMC10849652.
About 8,800 targets were measured; listed, in parts, are those with a hit and a random draw of the rest. About 0.5% of all pairs of compound and target were hits. Values without a mark were called inactive.

Columns and labels:
Test in all cases: log2 fold change, soluble protein after heating vs DMSO (PISA); higher = thermal stabilisation; K562 lysate, 10 uM; active = over 0.2 and 3.5 SD of the protein, either way, in both replicates (recomputed)
erlotinib = compound: C#Cc1cccc(Nc2ncnc3cc(OCCOC)c(OCCOC)cc23)c1 [erlotinib]
How it was run: (§1)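 Values give the log-two fold change in thermal stability against solvent controls, from duplicates. Crude K562 extract at 1 mg/mL protein, made by dounce homogenisation in PBS pH 7.4 with 1 mM MgCl2, was treated with 10 μM compound for 30 min. After 3 min heating across 48°C-58°C, aliquots were pooled, adjusted to 0.5% NP-40 at 4°C and centrifuged at 21,000xg for 90 min. The supernatant was measured by TMTpro 16plex LC-MS/MS with channel sums equalised.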

[1] = compound: C/C(=N\NC(=O)C1=CC(=CC=C1)S(=O)(=O)N2CCOCC2)/C3=C(C=CC(=C3)Cl)O
How it was run: as §1

[2] = compound: C1=CC(=CC=C1C2=NC3=C(N2)C=C(C=C3)C(=O)N)OC4=CC=C(C=C4)Cl
How it was run: as §1

[3] = compound: C1=CC2=C(C=CC(=C2)/C=C\3/C(=O)NC(=NCC4=CC=CS4)S3)N=C1
How it was run: as §1

[4] = compound: C1=CC2=NC=CN=C2C=C1/C=C/3\C(=O)NC(=O)S3
How it was run: as §1

[5] = compound: C1=CC=C(C=C1)C2=NC(=C(N2)C3=CC=NC=C3)C4=CC(=C(C=C4)Cl)O
How it was run: as §1

[6] = compound: C1=CC=C2C(=C1)C3=NNC4=CC=CC(=C43)C2=O
How it was run: as §1

[7] = compound: C1CCN(C1)C(=O)NC2=CC=CC(=C2)NC3=NC=C(C(=N3)NCCC4=CN=CN4)Br
How it was run: as §1

[8] = compound: C1CN(CCC1(CC2=CC=C(C=C2)Cl)N)C3=NC=NC4=C3C=CN4
How it was run: as §1

IRAK-1-4 Inhibitor I = compound: C1COCCN1CCN2C3=CC=CC=C3N=C2NC(=O)C4=CC(=CC=C4)[N+](=O)[O-] [IRAK-1-4 Inhibitor I]
How it was run: as §1

Sequence of UniProt P29353 (P29353 whole entry, looked up): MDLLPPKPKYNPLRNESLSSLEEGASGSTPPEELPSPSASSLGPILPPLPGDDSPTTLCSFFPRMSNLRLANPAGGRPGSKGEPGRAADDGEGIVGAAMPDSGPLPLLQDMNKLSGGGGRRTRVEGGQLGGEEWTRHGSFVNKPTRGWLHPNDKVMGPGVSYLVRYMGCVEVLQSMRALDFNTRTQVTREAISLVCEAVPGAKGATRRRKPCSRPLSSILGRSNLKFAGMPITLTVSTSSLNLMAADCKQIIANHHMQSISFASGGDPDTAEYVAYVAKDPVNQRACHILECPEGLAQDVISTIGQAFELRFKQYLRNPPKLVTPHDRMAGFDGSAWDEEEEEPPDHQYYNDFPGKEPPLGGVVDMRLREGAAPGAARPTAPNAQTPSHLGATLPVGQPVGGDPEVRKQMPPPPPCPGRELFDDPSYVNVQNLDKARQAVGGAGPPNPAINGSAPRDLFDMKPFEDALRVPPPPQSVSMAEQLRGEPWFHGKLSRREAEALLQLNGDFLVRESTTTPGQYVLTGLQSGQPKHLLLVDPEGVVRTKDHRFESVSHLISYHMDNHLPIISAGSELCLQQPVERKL
Sequence of UniProt Q8NB90 (Q8NB90 whole entry, looked up): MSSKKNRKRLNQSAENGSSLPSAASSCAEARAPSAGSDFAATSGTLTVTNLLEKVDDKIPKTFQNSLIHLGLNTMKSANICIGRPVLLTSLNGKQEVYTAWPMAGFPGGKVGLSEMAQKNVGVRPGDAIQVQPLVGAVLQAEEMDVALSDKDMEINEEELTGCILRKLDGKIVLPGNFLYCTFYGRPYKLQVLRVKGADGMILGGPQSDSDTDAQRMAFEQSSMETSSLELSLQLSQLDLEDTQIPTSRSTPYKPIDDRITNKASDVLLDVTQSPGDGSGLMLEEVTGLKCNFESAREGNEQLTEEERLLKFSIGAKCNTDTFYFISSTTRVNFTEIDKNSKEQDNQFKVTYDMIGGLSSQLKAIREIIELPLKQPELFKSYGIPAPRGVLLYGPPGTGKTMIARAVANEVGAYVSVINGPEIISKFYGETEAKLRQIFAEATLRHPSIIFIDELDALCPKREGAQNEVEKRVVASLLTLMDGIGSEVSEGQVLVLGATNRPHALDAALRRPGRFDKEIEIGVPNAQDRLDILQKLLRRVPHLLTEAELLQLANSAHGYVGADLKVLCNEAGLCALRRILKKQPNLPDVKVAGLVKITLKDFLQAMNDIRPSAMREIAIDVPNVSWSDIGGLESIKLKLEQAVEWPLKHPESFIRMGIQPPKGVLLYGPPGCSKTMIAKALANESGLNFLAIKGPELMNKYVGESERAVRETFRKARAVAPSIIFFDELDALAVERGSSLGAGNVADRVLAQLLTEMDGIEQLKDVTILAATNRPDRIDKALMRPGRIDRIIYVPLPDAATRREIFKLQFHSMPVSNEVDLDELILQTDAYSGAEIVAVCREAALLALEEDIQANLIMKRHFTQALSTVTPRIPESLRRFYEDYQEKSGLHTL
Sequence of UniProt Q6PML9 (Q6PML9 whole entry, looked up): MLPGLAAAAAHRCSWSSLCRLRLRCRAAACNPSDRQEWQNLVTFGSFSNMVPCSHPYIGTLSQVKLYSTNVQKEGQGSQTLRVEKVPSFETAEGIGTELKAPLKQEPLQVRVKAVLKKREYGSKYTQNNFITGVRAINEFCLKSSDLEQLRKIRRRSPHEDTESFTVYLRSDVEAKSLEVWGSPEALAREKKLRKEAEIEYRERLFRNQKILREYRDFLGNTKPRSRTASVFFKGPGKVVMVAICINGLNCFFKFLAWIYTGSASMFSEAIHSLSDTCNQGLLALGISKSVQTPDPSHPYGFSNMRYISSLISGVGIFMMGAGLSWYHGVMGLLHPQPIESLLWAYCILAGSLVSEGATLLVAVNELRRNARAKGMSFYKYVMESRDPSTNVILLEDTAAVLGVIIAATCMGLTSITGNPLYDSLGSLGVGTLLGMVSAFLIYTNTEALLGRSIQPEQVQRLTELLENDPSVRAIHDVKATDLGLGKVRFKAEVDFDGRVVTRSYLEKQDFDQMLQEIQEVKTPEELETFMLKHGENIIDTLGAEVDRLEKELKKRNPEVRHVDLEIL
Sequence of UniProt O95926 (O95926 whole entry, looked up): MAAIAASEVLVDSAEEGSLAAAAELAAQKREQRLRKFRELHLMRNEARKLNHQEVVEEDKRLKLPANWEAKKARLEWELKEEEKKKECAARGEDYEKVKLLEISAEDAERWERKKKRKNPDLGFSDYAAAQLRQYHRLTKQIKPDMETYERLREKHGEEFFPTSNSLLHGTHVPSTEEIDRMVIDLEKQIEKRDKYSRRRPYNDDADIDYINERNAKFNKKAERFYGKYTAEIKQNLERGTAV
Sequence of UniProt P35711 (P35711 whole entry, looked up): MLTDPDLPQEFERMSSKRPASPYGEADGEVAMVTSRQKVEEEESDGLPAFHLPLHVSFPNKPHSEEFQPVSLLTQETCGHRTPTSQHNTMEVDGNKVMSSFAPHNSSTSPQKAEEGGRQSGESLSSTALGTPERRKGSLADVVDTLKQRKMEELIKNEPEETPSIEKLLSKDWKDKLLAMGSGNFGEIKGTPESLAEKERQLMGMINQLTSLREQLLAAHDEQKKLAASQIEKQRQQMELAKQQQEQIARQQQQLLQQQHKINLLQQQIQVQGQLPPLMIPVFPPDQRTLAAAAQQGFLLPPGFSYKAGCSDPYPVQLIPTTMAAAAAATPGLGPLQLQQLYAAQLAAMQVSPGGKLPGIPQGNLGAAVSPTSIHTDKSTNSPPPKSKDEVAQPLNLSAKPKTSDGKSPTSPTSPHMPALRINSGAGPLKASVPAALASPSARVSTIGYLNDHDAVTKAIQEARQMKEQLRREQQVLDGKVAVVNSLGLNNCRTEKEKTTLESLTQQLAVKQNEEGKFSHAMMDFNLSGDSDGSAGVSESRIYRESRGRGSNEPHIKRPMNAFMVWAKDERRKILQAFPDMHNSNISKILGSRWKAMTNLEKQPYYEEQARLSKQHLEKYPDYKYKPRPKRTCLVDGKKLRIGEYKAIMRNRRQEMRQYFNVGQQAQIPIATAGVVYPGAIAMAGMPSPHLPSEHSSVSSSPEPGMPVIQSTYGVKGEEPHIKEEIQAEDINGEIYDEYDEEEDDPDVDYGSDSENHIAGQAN
Sequence of UniProt Q8WU79 (Q8WU79 whole entry, looked up): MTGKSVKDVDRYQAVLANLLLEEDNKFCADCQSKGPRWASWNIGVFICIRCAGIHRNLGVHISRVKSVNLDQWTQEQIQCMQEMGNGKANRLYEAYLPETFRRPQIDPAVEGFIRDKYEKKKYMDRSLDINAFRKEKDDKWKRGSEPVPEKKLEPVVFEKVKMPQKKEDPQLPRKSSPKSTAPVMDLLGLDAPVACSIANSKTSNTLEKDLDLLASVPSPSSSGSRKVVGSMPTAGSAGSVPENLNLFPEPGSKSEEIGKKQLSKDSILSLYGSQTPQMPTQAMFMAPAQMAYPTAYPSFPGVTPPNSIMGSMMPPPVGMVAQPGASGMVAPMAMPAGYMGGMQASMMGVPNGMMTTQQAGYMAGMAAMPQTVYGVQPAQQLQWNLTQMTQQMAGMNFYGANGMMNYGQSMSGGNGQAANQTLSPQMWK
Sequence of UniProt O95149 (O95149 whole entry, looked up): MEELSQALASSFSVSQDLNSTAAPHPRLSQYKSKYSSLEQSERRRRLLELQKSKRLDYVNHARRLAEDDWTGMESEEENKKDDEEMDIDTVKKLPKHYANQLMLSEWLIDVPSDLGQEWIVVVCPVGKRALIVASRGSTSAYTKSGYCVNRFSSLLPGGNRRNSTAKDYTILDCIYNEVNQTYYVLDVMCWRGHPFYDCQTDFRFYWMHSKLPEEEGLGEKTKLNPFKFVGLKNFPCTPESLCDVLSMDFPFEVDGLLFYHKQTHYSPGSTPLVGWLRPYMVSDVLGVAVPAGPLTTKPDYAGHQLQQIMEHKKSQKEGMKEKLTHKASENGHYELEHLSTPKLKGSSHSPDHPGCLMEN
Sequence of UniProt Q7KZF4 (Q7KZF4 whole entry, looked up): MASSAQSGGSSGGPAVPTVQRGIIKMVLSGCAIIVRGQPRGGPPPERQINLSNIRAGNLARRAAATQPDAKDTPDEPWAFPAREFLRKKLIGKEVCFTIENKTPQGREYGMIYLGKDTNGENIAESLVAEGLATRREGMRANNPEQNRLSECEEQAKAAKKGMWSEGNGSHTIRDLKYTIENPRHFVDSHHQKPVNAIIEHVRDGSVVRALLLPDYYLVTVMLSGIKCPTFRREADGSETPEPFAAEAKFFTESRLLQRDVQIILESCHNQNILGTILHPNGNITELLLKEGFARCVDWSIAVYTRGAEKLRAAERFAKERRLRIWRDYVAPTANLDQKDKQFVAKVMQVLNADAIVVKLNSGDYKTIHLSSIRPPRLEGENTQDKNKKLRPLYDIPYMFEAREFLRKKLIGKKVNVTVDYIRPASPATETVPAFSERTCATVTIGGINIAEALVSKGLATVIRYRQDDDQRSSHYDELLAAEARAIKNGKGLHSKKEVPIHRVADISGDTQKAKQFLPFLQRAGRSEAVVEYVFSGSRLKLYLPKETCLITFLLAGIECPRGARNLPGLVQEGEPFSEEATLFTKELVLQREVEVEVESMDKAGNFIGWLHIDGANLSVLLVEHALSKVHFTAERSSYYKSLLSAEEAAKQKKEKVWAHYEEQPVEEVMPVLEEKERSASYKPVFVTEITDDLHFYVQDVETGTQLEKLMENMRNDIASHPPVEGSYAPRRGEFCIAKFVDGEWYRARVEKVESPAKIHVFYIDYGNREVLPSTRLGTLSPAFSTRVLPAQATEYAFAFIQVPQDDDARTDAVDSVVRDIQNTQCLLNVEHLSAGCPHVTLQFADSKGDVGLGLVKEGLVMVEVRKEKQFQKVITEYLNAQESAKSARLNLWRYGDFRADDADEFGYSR
Sequence of UniProt Q96EX1 (Q96EX1 whole entry, looked up): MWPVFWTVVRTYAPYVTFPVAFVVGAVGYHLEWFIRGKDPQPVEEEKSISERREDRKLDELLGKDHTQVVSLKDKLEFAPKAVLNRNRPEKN
Sequence of UniProt Q8NHG7 (Q8NHG7 whole entry, looked up): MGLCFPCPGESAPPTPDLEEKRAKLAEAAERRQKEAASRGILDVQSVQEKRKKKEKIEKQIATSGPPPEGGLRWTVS

| Target | log2 fold change (erlotinib) | log2 fold change [1] | log2 fold change [2] | log2 fold change [3] | log2 fold change [4] | log2 fold change [5] | log2 fold change [6] | log2 fold change [7] | log2 fold change [8] | log2 fold change (IRAK-1-4 Inhibitor I) |
| --- | --- | --- | --- | --- | --- | --- | --- | --- | --- | --- |
| SPIRE1 (UniProt Q08AE8) | -0.062 | 0.054 | -0.032 | 0.068 | -0.067 | 0.027 | 0.022 | 0.013 | -0.024 | -0.032 |
| SOX5 (UniProt P35711) | -0.169 | 0.08 | 0.025 | 0.38 (active) | 0.131 | 0.059 | -0.239 | 0.028 | 0.154 | 0.044 |
| SRRT (UniProt Q9BXP5) | 0.039 | 0.023 | -0.005 | 0.041 | 0.004 | 0.022 | -0.03 | -0.005 | -0.011 | 0.004 |
| SLC30A9 (UniProt Q6PML9) | -0.023 | 0.039 | -0.17 | -0.079 | 0.017 | -0.012 | -0.023 | -0.056 | 0.1 | -0.005 |
| SNW1 (UniProt Q13573) | -0.038 | -0.017 | 0.026 | -0.018 | -0.033 | -0.006 | -0.004 | 0.022 | -0.021 | 0 |
| SRSF7 (UniProt Q16629) | 0.019 | -0.068 | -0.043 | 0.002 | -0.066 | -0.02 | -0.016 | 0.032 | 0.008 | -0.03 |
| TAF6L (UniProt Q9Y6J9) | -0.013 | 0.174 | -0.077 | 0.005 | 0.025 | 0.055 | 0.055 | 0.022 | -0.104 | 0.051 |
| SLC27A2 (UniProt O14975) | -0.025 | 0.478 (active) | -0.122 | 0.099 | 0.048 | 0.007 | -0.016 | -0.038 | -0.035 | 0.614 (active) |
| SHC1 isoform 6 (UniProt P29353) | 0.029 | -0.024 | 0.05 | 0.035 | 0.04 | 0.011 | -0.043 | -0.005 | 0.001 | 0.012 |
| SNUPN (UniProt O95149) | -0.048 | -0.116 | 0.3 | 0.024 | 0.035 | 0.069 | 0.009 | 0.02 | -0.039 | -0.001 |
| SVIP (UniProt Q8NHG7) | 0.037 | 0.013 | -0.004 | -0.007 | 0.001 | 0.041 | -0.012 | 0.107 | 0.057 | 0.001 |
| SPATA5 (UniProt Q8NB90) | 0.04 | 0.025 | -0.006 | 0.025 | -0.042 | 0.042 | 0.015 | 0.017 | 0.017 | 0.016 |
| SMIM12 (UniProt Q96EX1) | 0.048 | -0.105 | -0.024 | -0.042 | -0.026 | 0.024 | -0.009 | 0.075 | 0.008 | -0.009 |
| SMC4 (UniProt Q9NTJ3) | -0.006 | -0.018 | -0.007 | 0 | -0.026 | 0 | -0.046 | -0.015 | -0.014 | -0.009 |
| SMYD3 (UniProt Q9H7B4) | 0.094 | 0.104 | 0.009 | -0.036 | 0.064 | -0.021 | -0.036 | -0.022 | -0.038 | 0.001 |
| SMAP2 (UniProt Q8WU79) | -0.009 | -0.018 | 0.073 | 0 | 0.023 | -0.2 | 0.015 | 0.037 | 0.023 | 0.044 |
| SND1 (UniProt Q7KZF4) | 0.022 | 0.042 | -0.009 | 0.007 | 0.031 | 0.017 | -0.042 | 0.005 | -0.005 | -0.012 |
| STK11IP (UniProt Q8N1F8) | 0.015 | 0.008 | -0.002 | -0.071 | 0.007 | -0.007 | 0.025 | -0.029 | 0.033 | 0.053 |
| TARBP1 (UniProt Q13395) | 0.134 | 0.047 | -0.02 | 0.051 | -0.059 | 0.044 | -0.048 | 0.007 | 0.034 | 0.084 |
| SLC16A1 (UniProt P53985) | -0.007 | -0.038 | 0.036 | 0.029 | -0.018 | 0.034 | 0.034 | -0.024 | 0.004 | 0.032 |
| SFR1 isoform 2 (UniProt Q86XK3) | -0.009 | -0.019 | 0.067 | 0.015 | -0.051 | 0.018 | 0.025 | 0.04 | 0.01 | 0.001 |
| STK39 (UniProt Q9UEW8) | 0.006 | 0.08 | -0.001 | -0.014 | -0.03 | 0 | -0.133 | -0.004 | -0.013 | -0.003 |
| STMN3 (UniProt Q9NZ72) | 0.012 | 0.01 | -0.003 | -0.122 | -0.062 | -0.026 | 0.043 | -0.097 | 0.091 | -0.006 |
| SYF2 (UniProt O95926) | 0 | 0.043 | 0.037 | -0.025 | -0.015 | 0.037 | 0.063 | -0.048 | 0 | -0.057 |
| STK26 (UniProt Q9P289) | 0.008 | -0.007 | -0.005 | -0.009 | 0.002 | -0.002 | 0.06 | 0.03 | -0.011 | -0.018 |
| STARD3 isoform 3 (UniProt Q14849) | -0.014 | 0.104 | -0.022 | -0.085 | -0.078 | -0.003 | 0.107 | -0.085 | 0.133 | 0.047 |
| SH3GL1 (UniProt Q99961) | -0.009 | 0.016 | -0.022 | -0.004 | -0.008 | 0.001 | -0.003 | -0.027 | 0.006 | -0.017 |
| SPG11 (UniProt Q96JI7) | 0.05 | 0.033 | 0.005 | -0.012 | 0.333 | 0.076 | 0.025 | -0.016 | 0.019 | 0.023 |
| SRM (UniProt P19623) | -0.006 | 0.039 | 0.017 | -0.001 | 0.014 | 0.004 | -0.003 | 0.017 | 0.027 | 0.007 |
| SNCA (UniProt P37840) | -0.265 | -0.037 | 0.098 | 0.025 | -0.147 | -0.02 | 0.044 | -0.056 | -0.085 | 0.019 |
